TIM10 inh: inhibits growth of TIM10 yeast strain; S. cerevisiae TIM10 strain growth, BacTiter-Glo luminescence, 24 h; 330,000 tested, 1.4% active; inhibition, % at 10 µM;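 active = inhibition of 40% or more at the single tested concentration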;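 note: wild-type TIM10 isogenic control strain grown at permissive 25 °C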
PfHsp90 set2: inhibits growth of yeast expressing Plasmodium falciparum Hsp90 | inhibition, % at 9.4 µM | 310,000 tested, 0.32% active | S. cerevisiae expressing PfHsp90, BacTiter-Glo ATP, 48 h; yeast lacking PDR1 and PDR3 efflux regulators | AID 504621;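 active = every replicate shows inhibition above about 80%, whatever the replicate mean, limit read from the data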;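 note: 0% = DMSO neutral controls and 100% = 20 µM radicicol positive controls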
tim23-1 inh: tim23-1 yeast growth inhibition. 330,000 tested, 1.3% active. inhibition, % at 20 µM. AID 463212. S. cerevisiae tim23-1 growth, BacTiter-Glo luminescence, 24 h;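 active = growth inhibition of the mutant yeast at or above 50%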;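 note: temperature-sensitive mutant grown at 25 °C; plate controls were DMSO-treated mutant yeast for no effect and medium wells lacking yeast for full effect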
SKKanGAS inh: SKKanGAS growth inhibition; S. pyogenes SKKanGAS, kanamycin growth, BacTiter-Glo, 6 h; inhibition, % at 7.5 µM; 300,000 tested, 1.3% active; AID 1662;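 active = mean replicate score, as percent of positive control median, at least 50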;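 note: strain carries kanamycin resistance gene driven by streptokinase promoter and grows in 40 µg/ml kanamycin; loss of luminescence reflects streptokinase promoter inhibition or plain growth inhibition; 0% = median of DMSO wells and 100% = positive control at its reference dose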
NALP1 yeast inh: inhibitors of NALP1 inflammasome in yeast; S. cerevisiae NALP1/ASC/caspase-1 growth, X-gal OD620, 72 h; inhibition, % at 10 µM; 280,000 tested, 0.61% active; in the data active = inhibition mostly above about 24%, no sharp cut-off; inactive = mostly below about 32%
tim10-1 inh: growth inhibitors of tim10-1 mutant yeast | S. cerevisiae tim10-1 ts strain growth, BacTiter-Glo, 24 h | inhibition, % at 20 µM | 330,000 tested, 2.2% active;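 active = inhibition of at least 40%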;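 note: mutant grown at 25 °C; 0% = DMSO wells with yeast and 100% = wells holding no yeast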
tim10 confirm: TIM10 yeast growth inhibition, confirmed; shares compounds with TIM10 inh; S. cerevisiae tim10 strain growth, BacTiter-Glo luminescence, 24 h; inhibition, % at 10 µM; 4,600 tested, 63% active;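 active = inhibition of yeast growth at or above a set limit in either of two replicates at 10 µM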;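 note: this counterscreen used the strain with wild-type TIM10; 0% = yeast with DMSO and 100% = medium wells lacking yeast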
tim23-1 confirm: confirmation of tim23-1 mutant yeast growth inhibitors; shares compounds with tim23-1 inh; S. cerevisiae tim23-1 growth, BacTiter-Glo luminescence, 24 h; inhibition, % at 20 µM; 4,400 tested, 83% active;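 active = inhibition above about 39% in either of two replicate wells at 20 µM, limit read from the data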;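 note: temperature-sensitive tim23-1 mutant grown at 25 °C; 0% = DMSO wells with yeast and 100% = medium wells without yeast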
Numbers without * were called inactive; / = no result given; + = active, no number. This is a sample that favours compounds with a hit; in the whole collection about 4.8% have one here.

SMILES | TIM10 inh | PfHsp90 set2 | tim23-1 inh | SKKanGAS inh | NALP1 yeast inh | tim10-1 inh | tim10 confirm | tim23-1 confirm
C/C(=N\Nc1nc(Cl)c(Cl)cc1Cl)c1ccc(S(=O)(=O)NCc2ccco2)cc1 | 25 | 8 | 18 | 20 | 17 | 23 | / | /
O=C(Nc1cc(Cl)cc(Cl)c1)N1CCCC1 | 48* | 13 | 54* | 59* | 39 | 22 | 25 | 46*
COc1ccc(N(CCCN2C(=O)c3cccc4cccc(c34)C2=O)C(=O)c2ccncc2)cc1 | 15 | -12 | 30 | 2 | 0 | 25 | / | /
COC(=O)Cc1ccc(NC(=S)NCCSc2ccc(Cl)cc2)cc1 | 44* | -12 | 50* | -14 | 14 | 35 | 42* | 43*
CCOC(=O)c1c(C)[nH]c(C(=O)COC(=O)COc2ccccc2C=O)c1C | 53* | -20 | 54* | 3 | -3 | 23 | 51* | 62*
O=C(Cn1cncn1)N/N=C/c1ccccc1Cl | 19 | 13 | 4 | 3 | -4 | -6 | / | /
COc1ccc(CC(=O)O/N=C(\N)Cc2ccc(OC)c(OC)c2)cc1 | 6 | 23 | 7 | 14 | 14 | 11 | / | /
CN(CCNC(=O)C1CCN(c2ncnc3c2nc2n3CCCCC2)CC1)Cc1ccccc1 | -14 | -5 | -14 | 5 | -1 | -1 | / | /
COc1ccccc1C/C(N)=N/OC(=O)c1ccc2c(c1)OCO2 | 71* | -18 | 72* | -9 | 3 | 24 | 80* | 77*
COc1ccc(N=C(C)C2=C(O)c3ccccc3C2=O)cc1 | 62* | -20 | 58* | -1 | 32 | 35 | 12 | 68*
O=C(/C=C/c1ccccc1)Nc1ccc2c(c1)OCCO2 | 46* | -15 | 54* | -12 | 9 | 29 | 22 | 70*
CCC(C)c1ccc(NC(=O)c2cccs2)cc1 (stereo unspecified) | 52* | 22 | 72* | 4 | 3 | 32 | 45* | 73*
Cc1ccc(CNc2oc(-c3ccco3)nc2C#N)cc1 | 11 | -26 | 33 | 3 | 0 | 12 | / | /
O=[N+]([O-])c1ccc(Cl)c2c1C1C=CCC1C(c1ccccn1)N2 (stereo unspecified) | 30 | 9 | 22 | 10 | 5 | 39 | / | /
COc1cc(Cl)ccc1NC(=S)N(CCN(C)C)C(C)c1ccncc1 (stereo unspecified) | 0 | 13 | 14 | 11 | / | 14 | / | /
O=C(Nc1cc(-c2nc3ncccc3o2)ccc1Cl)c1ccc([N+](=O)[O-])o1 | 43* | -16 | 86* | 15 | -5 | 27 | 28 | 86*
CCn1c(-c2cccnc2Cl)nc2cc(Cl)c(Cl)cc21 | -5 | 5 | 28 | 1 | 37 | 23 | / | /
CCOC(=O)c1sc(=NC(=O)c2ccccc2)n(C)c1C | 71* | 7 | 54* | -3 | 3 | 24 | 62* | 74*
NNc1nc2c(Cl)c(Cl)ccc2s1 | 41* | 6 | 68* | 4 | 32 | 22 | 28* | 52*
Oc1c(Br)cc(Br)cc1C=Nc1ccc2c(c1)OCO2 | 66* | 6 | 82* | 12 | 58 | 36 | 52* | 72*
COc1ccc(C2=NC(C)(C)Cc3cc(OC)c(OC)cc32)cc1 | -5 | 16 | 4 | 2 | 17 | 7 | / | /
CCC(C)n1c(SCC(=O)Nc2cc(C)on2)nc2ccccc2c1=O (stereo unspecified) | 23 | -38 | 25 | 0 | 5 | 27 | / | /
C/C=C/C(=O)OCC(=O)NC(=O)NC(C)C | -12 | -3 | 10 | 0 | -5 | 14 | / | /
COc1ccc(C/C(N)=N/OC(=O)CCc2ccccc2)cc1 | 71* | -21 | 72* | -6 | 18 | 23 | 83* | 78*
C/C(=N\NC(=O)c1ccc(Br)cc1)C1C(=O)c2ccccc2C1=O | 13 | 16 | 38 | 39 | 1 | 1 | / | /
SMILES | TIM10 inh | PfHsp90 set2 | tim23-1 inh | SKKanGAS inh | NALP1 yeast inh | tim10-1 inh | tim10 confirm | tim23-1 confirm
CCC(=O)Nc1ccccc1Sc1ncnc2scc(-c3ccccc3)c12 | 43* | -19 | 57* | -3 | 26 | 32 | 32* | 50*
CCC(C)(C)NC(=S)Nc1ccccc1C | 0 | 0 | 10 | -3 | 7 | -10 | / | /
Nc1c(C(=O)Nc2ccccc2)sc2nc(-c3ccco3)ccc12 | 67* | / | 64* | 18 | 1 | 36 | 63* | 85*
CC1CCC2C(=O)N(c3ccc(C(=O)NCc4ccccc4)cc3)C(=O)C2C1 (stereo unspecified) | -32 | 1 | 14 | 5 | 26 | 5 | / | /
C=CCOc1cccc(C(=O)/C=C2/C(=O)Nc3ccccc32)c1 | 85* | -48 | 76* | 4 | -3 | 21 | 80* | -6
Cc1nn2c(NCc3ccccn3)c3c(nc2c1-c1ccccc1)CCC3 | 55* | / | 56* | 42 | / | 25 | 52* | 57*
Cc1ccc(NN2C(=O)C=C(c3ccc(Cl)cc3)C2=O)cc1 | 73* | 120* | 68* | 22 | 7 | 31 | 59* | 20
c1ccc(NCc2nc3ccccc3n2CCOc2ccccc2)cc1 | 43* | 5 | 52* | 11 | 17 | 35 | 50* | 52*
Cc1cccc(C)c1NC(=O)/C(C#N)=C/c1ccsc1 | 44* | 16 | 62* | 4 | 35 | 39 | 37* | 57*
Cc1cccc(/C=N/NC(=O)c2ccc(NC(=O)c3ccccc3C)cc2)n1 | 10 | 10 | -6 | 2 | -6 | -29 | / | /
COc1ccc(C(=O)/C=C/C(=O)N(CC(=O)NC2CCCCC2)Cc2cccs2)c(O)c1 | 49* | 94* | 62* | -12 | 2 | 18 | 47* | 36*
O=C(c1cccs1)N1CCN(c2nnc(-c3ccccc3)c3ccccc23)CC1 | 43* | / | 51* | 5 | -2 | 27 | -2 | 26
Cc1cccc(-c2noc(CNC(=O)c3ccc4c(c3)OCO4)n2)c1 | 6 | 18 | 10 | -7 | 0 | -41 | / | /
O=C(Nc1cccc(Br)c1)c1cc2ccccc2o1 | 47* | -1 | 53* | -2 | 8 | 11 | 49* | 62*
Cc1ccc(CNC(=O)CSc2ncn[nH]2)cc1 | -10 | 31 | 19 | -2 | 14 | 18 | / | /
Cc1cccc(C)c1N=Nc1c(C)cc(O)cc1C | 47* | 112* | 63* | 23 | 11 | 24 | 65* | -1
Cc1ccccc1C(=O)NNC1CC(=O)N(c2ccc3c(c2)OCCO3)C1=O (stereo unspecified) | 15 | 12 | 2 | 2 | 25 | 2 | / | /
Cc1ccc(-c2nc(NCc3ccco3)c3ccccc3n2)cc1 | 33 | / | 48 | 5 | 32 | 34 | / | /
COc1ccc2c(c1)[C@@H]1[C@H](CO2)[C@H](c2ccccc2)[C@]2(C)C(=O)Nc3ccc(C)cc3C(=O)N12 | 42* | 16 | 58* | / | / | 35 | 35* | 57*
Cc1cc(S(=O)(=O)c2ccc([N+](=O)[O-])cn2)ccc1Br | 44* | 69 | 86* | 2 | / | 22 | 61* | 81*

Screening results: PubChem, several laboratories
